From ChEMBL document CHEMBL1961873, “Compounds: GSK PKIS; Assays: Nanosyn kinase panel” (2012)

target: Mitogen-activated protein kinase 1 (Homo sapiens) (UniProt P28482); conditions: at 1 µM
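Also: values are mean inhibition, from the GSK PKIS collection.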

Mitogen-activated protein kinase 1 (Homo sapiens), sequence (P28482 whole entry): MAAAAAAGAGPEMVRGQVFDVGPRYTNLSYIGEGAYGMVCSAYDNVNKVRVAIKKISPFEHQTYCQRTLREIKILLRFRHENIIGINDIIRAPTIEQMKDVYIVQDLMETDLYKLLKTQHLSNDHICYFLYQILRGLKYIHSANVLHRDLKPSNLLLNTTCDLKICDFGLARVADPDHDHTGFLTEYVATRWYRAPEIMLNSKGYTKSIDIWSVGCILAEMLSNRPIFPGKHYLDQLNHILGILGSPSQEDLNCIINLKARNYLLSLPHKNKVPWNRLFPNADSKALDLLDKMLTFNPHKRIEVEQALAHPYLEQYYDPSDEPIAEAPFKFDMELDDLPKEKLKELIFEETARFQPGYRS

Row | SMILES | inhibition
1 | CS(=O)(=O)CCNCc1cc(-c2cc3c(Nc4ccc(OCc5cccc(F)c5)c(Cl)c4)ncnc3s2)cs1 | 7.79%
2 | CCC(=O)Nc1ccc(C)c(-c2ccc(C(=O)NCC3CC3)cc2)c1 | 4.25%
3 | COc1cc(Nc2ncc3c(C)nc(-c4cccc(C(F)(F)F)c4)n3n2)cc(OC)c1OC | 13%
4 | Fc1ccc(-c2nc3n(c2-c2ccncc2)CCS3)cc1 | 5.59%
5 | NC(=O)c1cc(-c2ccncc2)cc(-c2ccccc2)c1N | 6.15%
6 | CCc1nccc2c1nc(-c1nonc1N)n2CC | 0.54%
7 | CN(C)c1ccc2c(c1)/C(=C/Nc1ccc(S(N)(=O)=O)cc1)C(=O)N2 | 2.53%
8 | CS(=O)(=O)CCNCc1ccc(-c2ccc3ncnc(Nc4ccc(OCc5ccccc5)c(Br)c4)c3c2)o1 | 4.08%
9 | Cc1nnc(-c2ccc(C)c(-c3ccc(C(=O)NCc4ccc(Cl)cc4)cc3)c2)o1 | 4.45%
10 | Cc1ccc(C(=O)NC2CCC2)cc1-c1ccc(C(=O)NCC2CC2)cc1 | 3.11%
11 | Clc1ccc(CNc2nccc(-c3cnn4ncccc34)n2)cc1 | 3.23%
12 | c1ccc(-c2n[nH]cc2-c2ccnc(-c3ccc(OCCN4CCOCC4)cc3)c2)nc1 | -3.16%
13 | CCS(=O)(=O)c1ccc(OC)c(Nc2ncc(-c3cccc(-c4ccccc4F)c3)o2)c1 | -3.35%
14 | COc1cc2ncn(-c3cc(OCc4cccs4)c(C(N)=O)s3)c2cc1OC | 2.33%
15 | O=C1Nc2ccccc2/C1=C/Nc1ccc(-n2cncn2)cc1 | 6.4%
16 | C/C(Nc1ccc(S(N)(=O)=O)cc1)=C1/C(=O)Nc2ccccc21 | -2.06%
17 | CCc1cccc(CC)c1/C=C/c1cncc(C(=O)NC)c1 | 1%

Row | SMILES | inhibition
18 | NC(=O)c1cc(-c2ccc(F)cc2)cc(-c2ccncc2)c1N | 5.18%
19 | O=C(NCC1CC1)c1ccc(-c2cccc(C(=O)NC3CC3)c2)cc1 | 1.43%
20 | COc1ccc2ncn(-c3cc(O[C@H](C)c4ccccc4Cl)c(C(N)=O)s3)c2c1 | 4.54%
21 | O=C1Nc2ccc(I)cc2C1=Cc1cc(Br)c(O)c(Br)c1 | 4.96%
22 | Fc1ccc(-c2ncn(CCCN3CCOCC3)c2-c2ccncc2)cc1 | 1.09%
23 | COc1ccc2cc(-c3c(-c4ccncc4)nc(-c4ccc([S+](C)[O-])cc4C)n3C)ccc2c1 (centres undefined) | -2.44%
24 | COC(=O)Nc1nc2ccc(Sc3ccc(NC(=O)Nc4cc(C(F)(F)F)ccc4F)cc3)cc2[nH]1 | -0.71%
25 | CN(C)CCCNc1nccc(-c2c(-c3ccc(F)cc3)nn3cc(C(F)(F)F)ccc23)n1 | 2.71%
26 | CCS(=O)(=O)c1ccc(OC)c(Nc2ncc(-c3ccccc3Cl)o2)c1 | 0.84%
27 | Fc1ccc(-c2c(-c3ccncc3)nc3n2CCS3)cc1 | 3.3%
28 | CCN(CC)Cc1ccc(Nc2nccc(-c3cnn4ncccc34)n2)cc1 | 15.8%
29 | COc1cc2ncn(-c3cc(OCCc4ccccc4)c(C(N)=O)s3)c2cc1OC | 3.64%
30 | Cc1ccc(NC(=O)c2ccoc2)cc1-c1ccc(C(=O)NCC2CC2)cc1 | 3.37%
31 | NS(=O)(=O)c1ccc(N/N=C2\C(=O)Nc3ccc(C(=O)NCCCn4ccnc4)cc32)cc1 | 38.5%
32 | NCc1ccc(-n2c(-c3nonc3N)nc3cnccc32)cc1 | 8.32%
33 | COc1cccc(-n2cnc3c(N/N=C/c4ccncc4)ncnc32)c1 | -0.07%
34 | C[C@@H](Oc1cc(-n2cnc3ccc(OC4CCN(C)CC4)cc32)sc1C(N)=O)c1ccccc1Cl | 6.64%
